Eight compounds from PubChem BioAssay (NCI) can be followed below.

Each structure is given as a SMILES string. About 83,000 compounds went through this panel and 20% of them were active in at least one assay; those are over-represented in the sample as a whole.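 Each cell line was grown in a 96-well plate and treated with one concentration of compound for 48 hours. Values below 10 were considered active.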 A number with no mark means an inactive call. Activity calls are given as the source filed them.

Holding throughout (assay): NCI-60 one-dose screen, 48 h (100 = growth as untreated, 0 = no growth, -100 = all killed)
In assay [1] the test system is HCT-15 colon. The note with it: 10 µM unless noted.
The test system of assay [2] is HT29 colon. The note with it: 10 µM unless noted.
Assay [3] concerns SNB-75 CNS. The note with it: 10 µM unless noted.
The test system of assay [4] is SNB-19 CNS. As to conditions: 10 µM unless noted.
The test system of assay [5] is U251 CNS. As to conditions: 10 µM unless noted.
Assay [6] deals with PC-3 prostate. As to conditions: 10 µM unless noted.
In assay [7] the test system is SK-MEL-5 melanoma. As to conditions: 10 µM unless noted.
The test system of assay [8] is UACC-62 melanoma. As to conditions: 10 µM unless noted.
In assay [9] the test system is LOX IMVI melanoma. The note with it: 10 µM.
Assay [10] concerns SK-MEL-28 melanoma. The note with it: 10 µM unless noted.
Assay [11] concerns SK-MEL-2 melanoma. The note with it: 10 µM unless noted.
The test system of assay [12] is EKVX NSCLC. As to conditions: 10 µM unless noted.
The test system of assay [13] is SN12C renal. As to conditions: 10 µM unless noted.
For assay [14], the system named is UO-31 renal. As to conditions: 10 µM unless noted.
Assay [15] deals with TK-10 renal. The note with it: 10 µM unless noted.
Assay [16] has as its system ACHN renal. As to conditions: 10 µM unless noted.
Assay [17] deals with CAKI-1 renal. As to conditions: 10 µM unless noted.
Assay [18] concerns A498 renal. As to conditions: 10 µM unless noted.
Assay [19] relates to CCRF-CEM leukemia. As to conditions: 10 µM unless noted.
Assay [20] concerns MOLT-4 leukemia. The note with it: 10 µM unless noted.

On to `NNc1ccc(Cl)cc1Cl`, for which the growth in assay [1] is 79.8%; in assay [2] it was 94.2%; in assay [3], 80.7%; in assay [4], 92.5%; in assay [5], 76.4%; in [6] it was 60.4%. In addition, the growth in assay [7] is 86.1%; in assay [8] it was 37.2%; in [9] it was 67.5%; in assay [10], 120%; in assay [11], 92.4%; in [12], 81.1%. Besides, the growth in assay [13] was 78.3%; in assay [14], 29.2%; in [15], 94.3%; in [16] it was 54.7%; in assay [17], 58.8%; in assay [18] it was 97.2%. For the same compound, the growth is 27.7% in assay [19] and 52.7% in assay [20].

Take `COc1ccc2c(c1)c(CC(=O)O)c(C)n2C(=O)c1ccc(Cl)cc1`: the growth in [1] was 104%; in assay [2] it was 111%; in [3], 84.7%; in assay [4] it was 110%; in assay [5], 90.3%; in [6], 104%. Also, the growth in assay [7] is 93.6%; in [8] it was 95.5%; in [9], 90.9%; in [10], 97.3%; in assay [11], 106%; in assay [12], 95.9%. The growth in [13] is 97.4%; in assay [14] it was 65.6%; in assay [16], 95.3%; in assay [17] it was 88.1%; in assay [18], 81.9%; in [19], 89.7%. Besides, the growth in assay [20] is 113%.

In the case of `Cc1cc2cccnc2c2ncccc12`, the growth in [1] is 37%; in assay [2] it was 19.7%; in assay [3], 2.75% (active); in [4], 34.1%; in assay [5], 17.2%; in assay [6], 47.3%. For the same compound, the growth in [7] was 3.03% (active); in assay [8], 0.859% (active); in assay [9] it was 14.8%; in assay [10], 32.2%; in assay [11] it was 6.1% (active); in [12] it was 40.2%. For the same compound, the growth is 22.4% in [13]; 27% in assay [14]; 11.9% in assay [15]; 18.2% in assay [16]; 12.6% in assay [17]; 23.6% in assay [18]. The results for the growth in assay [19] and in [20] were -11.8% (active) and 5.73% (active), respectively.

Regarding `N#CC(=C1SCS1)[N+](=O)[O-]`, the growth in assay [1] was 12.3%; in assay [2] it was 1.29% (active); in assay [3] it was 40.5%; in [4], 41.2%; in assay [5] it was 14.4%; in assay [6], 28.8%. Besides, the growth in assay [7] was 5.48% (active); in assay [8], 38.1%; in assay [9], 17%; in assay [10], 37.8%; in [11] it was 19.2%; in assay [12], 63.7%. The growth in [13] is 28%; in assay [14] it was 32.3%; in assay [15], 3.93% (active); in [16], 24.5%; in assay [18], 59.3%; in assay [19] it was 2.01% (active). Moreover, the growth in assay [20] was 3.81% (active).

On to `CCCCCCCCCCCC[n+]1ccccc1` (tested in a mixture with another compound), for which the growth was 38.5% in assay [1]; -30.1% (active) in assay [2]; -45.9% (active) in [3]; -10.2% (active) in assay [4]; -24.1% (active) in [5]; -61.8% (active) in [6]. The growth in assay [7] was -98.5% (active); in [8], -62.3% (active); in assay [9], -58.3% (active); in assay [10] it was -19.1% (active); in assay [11], -83.5% (active); in [12] it was -20.5% (active). For the same compound, the growth is -15.9% (active) in assay [13]; 1.25% (active) in assay [14]; -47.5% (active) in assay [15]; 22.2% in [16]; 42% in [18]; -2.6% (active) in [19]. Moreover, the growth in assay [20] is -30.6% (active).

`OC(CSc1ccccc1)CN1CCN(c2ccc(Cl)cc2)CC1` (stereo unspecified): the growth in assay [1] was 96.1%; in [2] it was 101%; in assay [3] it was 91.3%; in [4], 94.7%; in assay [5], 95.2%; in [6], 94.3%. Moreover, the growth in assay [7] was 89.2%; in assay [8], 82.2%; in assay [9] it was 93%; in assay [10], 110%; in [11], 98.5%; in assay [12] it was 95.2%. In addition, the growth in assay [13] is 94.4%; in assay [14], 84.8%; in assay [15] it was 101%; in [16], 97.9%; in assay [17], 88.1%; in assay [18], 82.1%. Moreover, the growth in assay [19] was 86%; in [20], 83%.

Consider `O=C1c2ccccc2Cc2cccc(Cl)c21`, for which the growth in assay [1] was 97.4%; in assay [2], 87.7%; in assay [3], 117%; in assay [4], 100%; in [5], 101%; in assay [6], 92.9%. The growth in assay [7] was 96.2%; in [8], 98.9%; in assay [9] it was 93.9%; in assay [10] it was 101%; in assay [11], 87.5%; in assay [12], 104%. Besides, the growth is 97.3% in assay [13]; 82.9% in assay [14]; 89.6% in [15]; 98.9% in assay [16]; 99.1% in assay [17]; 64.3% in assay [18]. In addition, the values for the growth in [19] and in assay [20] were 98.8% and 39.6%, respectively.

`O=C(c1ccccc1)C(Br)C(Br)c1ccccc1` (stereo unspecified): the growth in assay [1] is 86%; in [2], -52.9% (active); in assay [3], 96.9%; in assay [4], 102%; in assay [5], 68.6%; in assay [6] it was 55.3%. In addition, the growth was 107% in assay [7]; 108% in [8]; -55.3% (active) in [9]; 111% in assay [10]; 75.5% in [11]; 108% in assay [12]. The growth in [13] is 104%; in [15], 103%; in [16] it was 18.8%; in [17], -50.2% (active); in assay [18] it was 88.4%; in assay [19] it was -14% (active). Further, in [20], the growth was 47.5%.
